POLB inh = inhibitors of human DNA polymerase beta; P06746; Pol beta primer extension/strand displacement, fluorescence kinetic; Potency, µM (highest dose often 114 µM), without a hit: at the top dose activity change, negative = inhibition, usual class: inhibitors; actives 1.3% (n = 340,000); AID 485314; note: potency is the fitted concentration of half-maximal effect; % is set by controls: 0 for no effect and ±100 for the full control effect
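10 nM enzyme + cpd, 15 min RT; start with substrate 50 nM final; read 0 min and after 10 min RT. Corrected, normalized data; 4-parameter Hill curve fit.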
PI5P4K alpha inh = blocks human PI5P4K alpha kinase activity | P48426 | PI5P4Kalpha enzyme, ADP-Glo luminescence, 60 min; stronger effect = lower value | actives 1.2% (n = 330,000) | AID 652105 | max response, %; active = max response of -50% or lower; inconclusive = between -30% and -50%; inactive = -30% or higher; note: value at the top dose of about 77 µM; % is set by controls: 0 for no effect and ±100 for the full control effect
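Reactions run in 0.038 M HEPES pH 7.4, 0.28 mM EGTA, 0.1% CHAPS and 5% DMSO, with PI5P4Kalpha, substrate, compound and 5 microM ATP final, one hour at room temperature. Readout is ADP-Glo luminescence.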
WRN inhibitor = blocks human WRN helicase; Potency, µM (highest dose often 114 µM), inactives show top-dose activity change, negative = inhibition, actives largely listed as inhibitors; Q14191; WRN helicase unwinding, fluorescent forked duplex, kinetic; actives 0.46% (n = 360,000); note: potency is the fitted concentration of half-maximal effect; % is set by controls: 0 for no effect and ±100 for the full control effect; nearly all actives have a fitted effect of over 55% in size
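WRN at 20 nM final preincubated with compound 15 min at room temperature; reaction started with 100 nM fluorophore/quencher forked duplex oligonucleotide and 2 mM ATP final. Unwinding followed kinetically by red fluorescence (ex 525, em 598 nm).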
POLI inh = DNA polymerase iota (human) inhibition | Q9UNA4 | Pol iota fluorescent replication assay, 10 min | Potency, µM (series often up to 115 µM), for inactives: at the top dose activity, negative = inhibition, hits mostly inhibitors | actives 1% (n = 390,000); note: potency is the fitted concentration of half-maximal effect
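Fluorescent replication assay read twice, at 0 min and 10 min after adding 50 nM (final) substrate. Enzyme (10 nM) and compounds were first incubated 15 min at room temperature; enzyme-free buffer wells were negative controls.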
Pol eta inh = DNA polymerase eta (human) inhibition; Q9Y253; recombinant Pol eta, fluorescent DNA replication assay; Potency, µM (titrated, usually from 114 µM), for inactives: at the top dose activity change, negative = inhibition, usual class: inhibitors; actives 1.2% (n = 390,000); AID 588591; note: potency is the fitted concentration of half-maximal effect; % is set by controls: 0 for no effect and ±100 for the full control effect
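Fluorescent replication assay: 50 nM final substrate added after a 15 min room-temperature compound preincubation with 10 nM enzyme. Signal taken at 0 min and again at 10 min.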
POLK inh = DNA polymerase kappa (human) inhibition; purified Pol kappa, fluorescent DNA synthesis assay, 10 min; Potency, µM (series often up to 107 µM), inactives show top-dose activity, negative = inhibition, usual class: inhibitors; actives 0.53% (n = 400,000); note: potency is the fitted concentration of half-maximal effect; % is set by controls: 0 for no effect and ±100 for the full control effect
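Kinetic fluorescence screen: compound preincubated 15 min RT with 10 nM enzyme; 50 nM substrate (final) initiates; reads at 0/10 min.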
* = called active by the depositor; ? = inconclusive; · = not tested or not shown; [ ] = dose if it differs, or a comment. An excerpt weighted towards active compounds, which were near 2.8% of everything screened. Unless noted, calls come from the whole dose curve; as a rule, active = well fitted curve in the direction sought with a large enough effect; inconclusive = small, poorly fitted or top-dose-only effect, or another doubt; inactive = no such curve, though single readings can be large; an effect the other way counts as inactive or inconclusive.

SMILES | POLB inh | PI5P4K alpha inh | WRN inhibitor | POLI inh | Pol eta inh | POLK inh
COC(=O)CCC/C=C1/SCC(NC(=O)c2ccccc2)C1O (stereo unspecified) | -9% | · | -33% | ? | ? | ?
CCOc1ccc(NC(=O)Cn2c(=O)n(-c3ccccc3)c(=O)c3ccc(C(=O)NCc4ccc5c(c4)OCO5)cc32)cc1 | 31% | · | · | 16% | -2% | -1%
CCc1ccc(-c2ccc(SCC(=O)Nc3nnc(C)s3)nn2)cc1 | 40µM* | 1 | ? | 103% | -10% | -15%
COc1ccc(C=C2SC(=S)NC2=O)cc1 | · | -86* | ? | 39% | -9% | -1%
CC(NC(=O)c1ccccc1)C(=O)N/N=C/c1ccco1 (stereo unspecified) | 2% | -10 | 4% | -23% | 4% | 4%
CCOC(=O)c1ccc(N2CSC3=C(C#N)C(c4cccs4)CC(=O)N3C2)cc1 (stereo unspecified) | 0% | -70* | 1% | -7% | -3% | -14%
COc1ccc(-c2[nH]c3ccccc3c2SCCNC(=O)c2ccc(S(=O)(=O)N(C)C)cc2)cc1 | 0% | · | · | 18% | ? | -2%
COC(=O)C1=C(C)N(Cc2ccccc2)C(=O)/C1=C\c1ccco1 | -30% | -10 | -9%[11.6 µM] | 50µM* | -21% | ?
COc1cccc(C(=O)NCCSc2c(-c3ccc(F)cc3)[nH]c3ccccc23)c1OC | -1% | · | · | -5% | -16% | -7%
Cc1cc(C)cc(NC(=O)Cn2nnc(-c3nc(-c4ccncc4)no3)c2N)c1 | ? | · | · | 25% | 1% | -6%
O=C(Nc1ccc(Br)cc1Br)c1cccc2c1C(=O)N(C1CCCCC1)C2 | 18% | 15 | -12% | 40% | -11% | 0%
CC(=O)Oc1cc(OC(C)=O)c2c(=O)cc(-c3ccc(OC(C)=O)c(OC(C)=O)c3)oc2c1 | · | · | · | · | · | 8.9µM*
CCc1[nH]c(=O)c(C#N)c2c1CCCC2 | -24% | 1 | 2%[57.1 µM] | -11% | -9% | -13%
O=C(N/N=C/c1ccc(Cl)cc1)c1ccc2c(c1)OCO2 | 35µM* | 0 | 0%[11.6 µM] | 79µM* | 7% | -6%
Cc1nn(-c2ccccc2)c2c1cc1c(=O)[nH]c(=O)nc-1n2-c1cccc(C(F)(F)F)c1 | -26% | · | · | ? | -14% | -7%
N#C/C(=C\c1ccc(-c2cccc([N+](=O)[O-])c2)o1)C(=O)Nc1nc(-c2cccs2)cs1 | 8% | -52* | -9% | ? | -3% | -6%
CC(O)C1CCC2C3CCC4CC(O)CCC4(C)C3C(=O)CC12C (stereo unspecified) | · | 4 | 4% | 0% | -13% | 23%
CCOc1ccc(/C=C/c2ccc3ccccc3[n+]2C)cc1OCC | · | · | · | ? | · | 45µM*
O=C(Nc1ccc(C2=NCCN2)cc1)c1ccc(C(=O)Nc2ccc(C3=NCCN3)cc2)c(Cl)c1 | 0.89µM* | -9 | ? | ? | -16% | ?
COc1cc(/C=N/NC(=O)CCc2ccccc2)ccc1O | 2% | 8 | -12% | -11% | -17% | -4%
COc1ccccc1CNC(=O)c1cc(-c2cc(F)ccc2OC(C)C)n[nH]1 | · | -5 | -7% | · | · | ·
COc1cc(Nc2nc(SCC(=O)c3ccc(Br)cc3)nc3ccccc23)cc(OC)c1 | ? | · | · | 79µM* | ? | 1%[60.1 µM]
C#CCOCCOCCOCCNc1nc(N2CCN(C(=O)CCCCCCCCCCNC(=O)Cn3cc(CCCCCN)nn3)CC2)nc(N2CCN(C(=O)CCCCCCCCCCNC(=O)[C@H]([C@@H](C)CC)n3cc(CCCCN=C(N)N)nn3)CC2)n1 | · | -72* | 32µM* | ? | 79µM* | 19%
C=C(C)C(=O)N1CCN(C(=O)C(=C)C)c2ccccc21 | · | 6 | 1% | -21% | -16% | 1%
Cc1cc(-c2ccccc2)[nH]c(=O)c1C#N | 29% | 0 | -3% | 66% | -15% | -2%
SMILES | POLB inh | PI5P4K alpha inh | WRN inhibitor | POLI inh | Pol eta inh | POLK inh
COc1cc2c(O)cc(C(=O)O)c(-c3cc(OC)c(OC)c(OC)c3)c2cc1OC | · | 0 | -2%[11.6 µM] | ? | 89µM* | 8%
C=CCSC1=N/C(=C\c2ccc3c(c2)OCO3)C(=O)S1 | 23% | 8 | -5% | -1% | -2% | -16%
CCOc1ccccc1N1CCN(S(=O)(=O)c2ccc3c4c(cccc24)C(=O)N3)CC1 | ? | ? | ? | 14µM* | 79µM* | 45µM*
CCOc1cccc(CNCCO)c1OCc1ccc(Cl)cc1Cl | 1% | -4 | 25% | 14% | -16% | -8%
Cc1cc(C(=O)Nc2ccc3[nH]ccc3c2)no1 | 27% | -8 | -27% | 179% | 0% | -1%
COC(=O)c1cccc(Cn2c(Cl)c(/C=N/Nc3ccccc3C)sc2=O)c1 | ? | -12 | -12% | 0% | -19% | -12%
Clc1cccc(Nc2ncnc3ccc(Br)cc23)c1 | 7% | · | -24% | 100µM* | -16% | -19%
OC1NC(=S)N(c2ccccc2)C1O (stereo unspecified) | 27% | 9 | -10% | 19% | -3% | -1%
Cc1cc(NC(=O)CSc2ncnc3sccc23)no1 | 11% | 0 | -11% | 0% | -7% | -2%
C=CCNc1nc(-c2ccc(O)c(C(N)=O)c2)cs1 | 13% | -58* | -6%[57.1 µM] | ? | -21% | -10%
CCN1CCN(c2cc(N3CCN(C(=O)c4ccco4)CC3)c3c4c(onc24)-c2ccccc2C3=O)CC1 | -2% | -16 | 152% | 28µM* | -12% | -17%
Cc1cc(C)cc(Nc2cc(=O)n(C3CCCCC3)c(=O)[nH]2)c1 | 45µM* | -3 | -17% | -3% | ? | -13%
COC/C=C/C1=CC2=CC(=O)C(C)(OC(=O)c3cnc4ccccc4n3)C(=O)C2=CN1c1ccc(OC)cc1 (stereo unspecified) | · | -29 | 6% | ? | ? | -7%
O=C(O)COc1ccc(/C=C/C(=O)c2ccc(C3CCCCC3)cc2)cc1 | ? | 5 | ? | ? | 40µM* | -6%
COc1ccc2c(c1)c(=O)oc1cc(OCC(=O)N3CCCC(C)C3)ccc12 (stereo unspecified) | 4µM* | -11 | -21% | ? | ? | -22%
COc1ccc(/C=N/NC(=O)c2ccccc2O)cc1Cn1cc([N+](=O)[O-])cn1 | 56µM* | -6 | -9% | -7% | 18% | -4%
CCN1CCN(Cc2ccc(NC(=O)c3ccc(C)c(NC(=O)c4c[nH]c5cc(C(F)(F)F)ccc5c4=O)c3)cc2C(F)(F)F)CC1 | 18% | -67* | -4% | 29% | -6% | 10%
O=[N+]([O-])c1cc(/C=N\Nc2nccs2)ccc1O | 4µM* | · | · | · | · | ·
